LAP4-GFP MLPCN – modulators of TOR pathway LAP4-GFP in S. cerevisiae | S. cerevisiae LAP4-GFP multiplex, flow cytometry GFP, 3 h; median GFP as percent of DMSO wells | GFP response vs DMSO, % at 10 µM | actives 0.34% (n = 320,000) | AID 2023;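 active = GFP response vs DMSO above a set limit, about the screen mean plus 3 SD, cut at about 150% in these data; inconclusive = under 70 cell events counted for the yeast strain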
AGP1-GFP MLPCN – alters AGP1-GFP fluorescence in TOR pathway yeast screen. actives 0.02% (n = 320,000). GFP response vs DMSO, % at 10 µM. S. cerevisiae AGP1-GFP multiplex flow cytometry, 3 h; GFP as percent of DMSO wells. AID 2066;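 active = GFP response relative to DMSO above a set limit, near screen average plus 3 SD, cut at about 150% in these data; inconclusive = fewer than 70 cells counted for the yeast strain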;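 note: median GFP channel fluorescence of the gated AGP1 strain per well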
MEP2 TOR yeast – modulators of TOR pathway MEP2-GFP in S. cerevisiae; actives 0.51% (n = 330,000); GFP response vs DMSO, % at 10 µM; S. cerevisiae MEP2-GFP strain, flow cytometry GFP, 3 h; 100% = DMSO control level; AID 2016;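 active = GFP response versus DMSO above a set limit, roughly screen mean plus 3 SD, cut at about 180% in these data; inconclusive = fewer than 70 cells counted for a yeast strain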;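 note: median GFP fluorescence of the barcode-gated MEP2-GFP cells per well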
DSG3 Ab inh – human desmoglein-3 autoantibody binding inhibition; DSG3-coupled beads, scFv-anti-DSG3-GFP binding, flow cytometry; hits give low values; binding (percent of control), % at 10 µM; actives 0.48% (n = 310,000); AID 588358;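 active = binding more than 3 SD below its plate's average and above zero; inconclusive = below that plate limit but binding exactly zero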;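 note: hits lower antibody fragment binding to DSG3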
RPL19A TOR yeast – modulators of TOR pathway RPL19A-GFP in S. cerevisiae; S. cerevisiae RPL19A-GFP strain, flow cytometry, 3 h; hits give low values; percent response vs DMSO, % at 10 µM; actives 0.3% (n = 330,000);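 active = percent response vs DMSO below 50%; inconclusive = fewer than 70 events counted for the yeast strain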;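 note: median channel GFP fluorescence of the barcoded RPL19A-GFP strain; lower means less RPL19A-GFP as with rapamycin TOR inhibition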
CIT2 TOR yeast – modulators of TOR pathway CIT2-GFP in S. cerevisiae; S. cerevisiae CIT2-GFP strain, flow cytometry, 3 h; 100 means same as DMSO wells; GFP response vs DMSO, % at 10 µM; actives 0.065% (n = 320,000);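 active = GFP response relative to DMSO above a set limit, near the screen mean plus 3 SD, cut at about 150% in these data; inconclusive = Fewer than 70 cells measured for a yeast strain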;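 note: ratio of well median GFP fluorescence to mean of DMSO wells on the plate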
Of the large screens only hits and unclear results are named; the others gave an inactive call; [ ] = another dose, or the depositor's remark. An excerpt weighted towards active compounds, which were near 1.2% of everything screened.

CCn1ccnc1CNC(=O)c1ccc2oc(CCCc3ccccc3)nc2c1	none
COCCNC(=O)C(c1ccc(C)cc1)N(Cc1ccco1)C(=O)CCC(=O)Nc1ccccn1 (configuration not stated)	MEP2 TOR yeast 210[may fluoresce violet], CIT2 TOR yeast inconclusive
O=C(Cc1ccc(Cl)cc1)Nc1ccc(Br)cn1	MEP2 TOR yeast 187
COc1c(O)c(=O)n2c3ccccc3c3ccnc1c32	MEP2 TOR yeast 211[may fluoresce violet], RPL19A TOR yeast 24[may fluoresce violet], CIT2 TOR yeast inconclusive
O=C(Nc1cccc([N+](=O)[O-])c1)c1ccc(CSc2ccccc2)cc1	DSG3 Ab inh 80
CCc1cc2c(=O)oc(-c3ccccc3F)nc2s1	DSG3 Ab inh 79
Cc1ccc(SCc2c(C(=O)N/N=C/c3ccc(C)o3)nnn2-c2nonc2N)cc1	DSG3 Ab inh 86 (no result: LAP4-GFP MLPCN, AGP1-GFP MLPCN, MEP2 TOR yeast, RPL19A TOR yeast, CIT2 TOR yeast)
O=C(Nc1c2ccccc2nc2ccccc12)C(Cl)(Cl)Cl	RPL19A TOR yeast 46
O=C(NCc1ccc(Cl)cc1)c1cnccn1	none
O=C(CN1c2cccc3cccc(c23)S1(=O)=O)NCc1ccccc1Cl	none (no result: LAP4-GFP MLPCN, AGP1-GFP MLPCN, MEP2 TOR yeast, RPL19A TOR yeast, CIT2 TOR yeast)
Cc1cc(C)nc(/N=c2/ssnc2Cl)c1	LAP4-GFP MLPCN 188
COc1ccc(N2CCN(C(=O)c3ccc(C)cc3)CC2)c([N+](=O)[O-])c1	none
CC1CCN(c2nc3c(=O)[nH]c(N)nc3n2[C@@H]2O[C@H](CO)[C@@H](O)[C@H]2O)CC1	AGP1-GFP MLPCN inconclusive, MEP2 TOR yeast active[may fluoresce violet], CIT2 TOR yeast inconclusive
COc1ccc(NS(=O)(=O)c2cccc3ccccc23)cc1	LAP4-GFP MLPCN 183
CCN(CC)S(=O)(=O)c1ccc2c(c1)N(CC(=O)N1CCCC1)C(=O)CO2	none
CN(C1=NC(=O)C(CC(=O)O)S1)c1ccc(O)cc1 (configuration not stated)	DSG3 Ab inh 23
CSc1cccc(NS(=O)(=O)c2ccc(-c3coc(C)n3)cc2)c1	DSG3 Ab inh 3.0
CSc1sc(C(=O)NCC2CC2)c(-c2cccs2)c1C#N	none
CN(C)Cc1c(O)c(Cl)cc2c3c(c(=O)oc12)CCCC3	MEP2 TOR yeast 175[may fluoresce violet], CIT2 TOR yeast inconclusive
CS(=O)(=O)c1ccc(C(=O)N2CCN(C(=O)c3ccco3)CC2)cc1	none (no result: LAP4-GFP MLPCN, AGP1-GFP MLPCN, MEP2 TOR yeast, RPL19A TOR yeast, CIT2 TOR yeast)
CCCc1cc(=O)[nH]c(SCC(=O)N2CCN(S(=O)(=O)c3ccc4ccccc4c3)CC2)n1	DSG3 Ab inh -2.3
C/C(=N/OC(=O)c1ccc(F)cc1)c1ccc(C)cc1	MEP2 TOR yeast 327[may fluoresce violet], CIT2 TOR yeast inconclusive
COc1cc(NC(=O)c2ccc(Cl)cc2)c2ncccc2c1	none
COc1cc(CN2CCC(n3nccc3NC(=O)c3ccc4c(c3)OCO4)CC2)ccc1O	none
O=C(Cn1cc(C(=O)c2cccs2)c2ccccc21)NC1CCCCC1	DSG3 Ab inh 45 (no result: CIT2 TOR yeast)
O=C(N=C1N=C2C=CC(Br)=CN2Cc2ccccc21)c1ccc([N+](=O)[O-])cc1[N+](=O)[O-]	none
CC1=Nc2nc(N3CCCCCC3)c(C#N)c3c4c(nc(c23)N1)N(c1ccc2ccccc2c1)C(=O)C4	none
Cc1ccc(NC(=O)c2cc(-n3cnnc3)ccc2Cl)cc1	none
CCOCCOC(=O)c1ccc(NC(=O)c2cc3ccccc3o2)cc1	none (no result: LAP4-GFP MLPCN, AGP1-GFP MLPCN, MEP2 TOR yeast, RPL19A TOR yeast, CIT2 TOR yeast)
Cc1noc(NC(=O)c2ccc(Cl)cc2)c1Cl	AGP1-GFP MLPCN inconclusive, RPL19A TOR yeast 41[may fluoresce violet], CIT2 TOR yeast inconclusive

From PubChem
